31 compounds from PubChem BioAssay (NCATS) can be followed below.

Test [1] relates to Nanoluciferase (engineered Oplophorus gracilirostris luciferase). The test is described as follows: Primary Nanoluciferase (NLuc) qHTS assay for identification of artifact compounds. (AID 1845222). Also: potency is read from the fitted curve at half-maximal effect.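 As to activity, negative = inhibition: series mostly up to about 54 µM; 0% = DMSO and -100% = no enzyme.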 The method, boiled down: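 Luminescence read-out of secreted NLuc in S16 cell conditioned medium (1:55); compounds tested with 15 min RT preincubation, then Nano-Glo substrate 1:100, 5 min. % inhibition vs no-enzyme and DMSO controls, 4-parameter Hill fit.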

Test [2] is described as follows: Primary redox qHTS assay for identification of artifact compounds. (AID 1845223).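 Also: 0% = DMSO and 100% = reference compound.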 The procedure, abridged: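 Redox-cycling detection via DTT (250 uM final) oxidation coupled to Amplex Red (25 uM)/HRP (250 mU/mL) in HBSS. 15 min preincubation plus 30 min after DTT, room temperature. Ex/Em 525/598 nm; 4-parameter Hill fit against DMSO and 10 uM DA3003.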

The structures appear in SMILES notation. Unmarked numbers belong to inactive results. Results filed as inconclusive are left out. Active and inactive are the calls of the source. Calls follow the shape of the dose curve; as a rule, active = well fitted curve in the direction sought with a large enough effect; inconclusive = small, poorly fitted or top-dose-only effect, or another doubt; inactive = no such curve, though single readings can be large; an effect the other way counts as inactive or inconclusive.

As for `C[C@]1(O)CC[C@@H]2C(C(=O)O)=CO[C@@H](O[C@@H]3O[C@H](COC(=O)/C=C/c4ccc(O)c(O)c4)[C@@H](O)[C@H](O)[C@H]3O)[C@@H]21`, the Potency entry in test [1] and in test [2] was “inactive” throughout.

On to `COc1cc(/C=C/CO[C@@H]2O[C@H](CO)[C@@H](O)[C@H](O)[C@H]2O)cc(OC)c1O[C@@H]1O[C@H](CO)[C@@H](O)[C@H](O)[C@H]1O`, for which the Potency entry in test [1] and in test [2] was “inactive” throughout.

For the compound `C[C@]1(OC(=O)/C=C/c2ccccc2)C[C@@H](O)[C@]2(O)C=CO[C@@H](O[C@@H]3O[C@H](CO)[C@@H](O)[C@H](O)[C@H]3O)[C@@H]21`, the Potency entry in test [1] and in test [2] was “inactive” in each case.

For `O=C(O)CC(CCc1ccccc1)OC1OC(CO)C(O)C(O)C1O` (configuration not stated), the Potency result in test [1] and in test [2] was “inactive” throughout.

Consider `Cc1ncc([N+](=O)[O-])n1C[C@H](O)CN1CCOCC1`, for which the Potency entry in test [1] and in test [2] was “inactive” in each case.

With `COc1ccc(S(=O)(=O)Nc2nc(-c3cccc([N+](=O)[O-])c3)cs2)cc1OC`, the Potency in test [1] was 9.53 µM (active). Moreover, the Potency result in test [2] was “inactive”.

As for `C/C=C(\C)C(=O)OC[C@H]1O[C@@H](O[C@H]2[C@@H](O[C@H]3O[C@H](COC(=O)/C(C)=C/C)[C@@H](O)[C@H](O)[C@H]3O[C@@H]3O[C@H](COC(=O)/C(C)=C/C)[C@@H](O)[C@H](OC(=O)/C(C)=C/C)[C@H]3O)O[C@H](COC(=O)/C(C)=C/C)[C@@H](O)[C@@H]2O)[C@H](O)[C@@H](O)[C@@H]1O`, the activity, negative = inhibition in test [1] was 0.483% [at 11.6 µM]. Besides, the redox activity (% of DA3003) in test [2] is -2.39% [at 11.5 µM].

As to `CCC(C)C1NC(=O)C2C(C)CCN2C(=O)C(CC(O)CO)OC(=O)CCNC(=O)C(C)N(C)C(=O)C(C(C)C)N(C)C1=O` (configuration not stated), the Potency entry in test [1] and in test [2] was “inactive” each time.

For the compound `Cc1c(O)cc2c(c1O)COC1(O)CCCOC21` (configuration not stated), the Potency result in test [1] and in test [2] was “inactive” each time.

As to `O=C(Nc1ccccc1)Nc1ccc(-c2ccc(C(=O)C3CCCC3C(=O)O)cc2)cc1` (configuration not stated), the Potency result in test [1] and in test [2] was “inactive” in each case.

Consider `C=C1C(O)CC2C(C(=O)O)=COC(OC3OC(CO)C(O)C(O)C3OC(=O)/C=C\c3ccc(O)cc3)C12` (configuration not stated), for which the Potency entry in test [1] and in test [2] was “inactive” each time.

For the compound `C[C@H]1[C@H](C)C[C@@H](C(=O)O)C2CC[C@]3(C)C(=CC[C@@H]4[C@@]5(C)CC[C@H](O)C(C)(C)[C@@H]5CC[C@]43C)[C@@H]21` (some centres not stated), the Potency entry in test [1] and in test [2] was “inactive” in each case.

Take `CC1(C)CC[C@]2(C(=O)O)CC[C@]3(C)C(=CCC4[C@@]5(C)C[C@@H](O)[C@H](O)[C@@](C)(CO)C5[C@H](O)C[C@]43C)[C@@H]2C1` (some centres not stated): the Potency entry in test [1] and in test [2] was “inactive” in each case.

Take `C=C(CCO[C@@H]1O[C@H](CO)[C@@H](O)[C@H](O)[C@H]1O)C(=O)O`: the Potency entry in test [1] and in test [2] was “inactive” each time.

Turning to `CCC(C)C(=O)O[C@H]1C[C@](C)(O)[C@]23OC(C)(C)[C@H](C[C@H](OC(=O)c4ccccc4)[C@]2(COC(C)=O)[C@H]1OC(=O)C(C)CC)[C@H]3OC(C)=O` (some centres not stated), the Potency entry in test [1] and in test [2] was “inactive” in each case.

With `COc1ccc(OC2OC(CO[C@@H]3O[C@@H](C)[C@H](O)[C@@H](O)[C@H]3O)C(O)C(O)C2O)cc1OC` (some centres not stated), the Potency result in test [1] and in test [2] was “inactive” in each case.

Turning to `C=CC(C)(CC/C=C(\C)C(=O)OC)OC1OC(COC(=O)CC(C)(O)CC(=O)O)C(O)C(O)C1O` (configuration not stated), the Potency result in test [1] and in test [2] was “inactive” each time.

Turning to `CC1C(=O)OCC2=CC[N+]3([O-])CCC(OC(=O)C(C)(O)C1(C)O)C23` (configuration not stated), the Potency result in test [1] and in test [2] was “inactive” in each case.

As for `C[C@H]1CCN2C[C@]34C[C@@]5(C(=O)Nc6c5ccc5c6OC=CC(C)(C)O5)C(C)(C)C3C[C@]12C(=O)N4C` (some centres not stated), the Potency result in test [1] and in test [2] was “inactive” in each case.

For the compound `CC1CC(=O)[C@]2(O)C(C(=O)OCCc3ccc(O)cc3)=CO[C@@H](O[C@@H]3O[C@H](CO)[C@@H](O)[C@H](O)[C@H]3O)[C@H]12` (some centres not stated), the Potency entry in test [1] and in test [2] was “inactive” in each case.

With `CC(C)c1ccc2c(c1)[C@H](O)CC1[C@@](C)(C(=O)O)CCC[C@]21C` (some centres not stated), the Potency result in test [1] and in test [2] was “inactive” in each case.

Turning to `COc1c(C)c(OCC=C(C)C)cc2c1CNC2=O`, the Potency result in test [1] and in test [2] was “inactive” in each case.

For the compound `CC(C)=C1C[C@@]2(C)C(=CC1=O)CC[C@@H](O)[C@@H]2C`, the Potency entry in test [1] and in test [2] was “inactive” in each case.

As to `NC1=NC2(c3cc(NC(=O)c4ccc(F)cn4)ccc3F)COCC2CS1` (configuration not stated), the Potency entry in test [1] and in test [2] was “inactive” throughout.

Take `C=Cc1cc2oc(-c3ccc(O)c(F)c3)nc2cc1O`: the Potency result in test [1] and in test [2] was “inactive” in each case.

In the case of `O=C(O)CC1(O)C(=O)Nc2ccccc21` (configuration not stated), the Potency entry in test [1] and in test [2] was “inactive” each time.

Regarding `COC(=O)c1c(CC=C(C)C)c(OC2OC(CO)C(O)C(O)C2O)c2ccccc2c1OC1OC(CO)C(O)C(O)C1O` (configuration not stated), the Potency result in test [1] and in test [2] was “inactive” each time.

Turning to `CCCN(CCN1CCN(c2ccccc2OC)CC1)C1CCc2ncsc2C1` (configuration not stated), the Potency result in test [1] and in test [2] was “inactive” in each case.

With `O=C(O)CC1CCC(c2ccc(-c3ccc(Nc4ccc(C(F)(F)F)nc4)cn3)cc2)CC1` (configuration not stated), the Potency entry in test [1] and in test [2] was “inactive” each time.

Turning to `CC(=O)OC12CC(C)C(O)C1/C=C(/COC1OC(CO)C(O)C(O)C1O)CCC1C(/C=C(\C)C2=O)C1(C)C` (configuration not stated), the Potency entry in test [1] and in test [2] was “inactive” throughout.

`C=C(C)[C@H]1CC[C@]2(C(=O)O)CC[C@]3(C)C(CCC4[C@@]5(C)CCC(=O)C(C)(C)C5CC[C@]43C)C12` (some centres not stated): the Potency entry in test [1] and in test [2] was “inactive” each time.
